Data as given in the supplement of paper PMC6411743.
± gives the standard deviation of the averaged measurements. Of roughly 6,200 targets only a part is listed; those with the largest changes were picked by preference.

Assays:
Assay in all cases: NP40-soluble protein abundance relative to vehicle (solubility fold change) (ratio); higher = more soluble protein in presence of AMP-PNP
DDX52 = target: T1, DDX52 (UniProt Q9Y2R4)
T1 sequence (whole entry): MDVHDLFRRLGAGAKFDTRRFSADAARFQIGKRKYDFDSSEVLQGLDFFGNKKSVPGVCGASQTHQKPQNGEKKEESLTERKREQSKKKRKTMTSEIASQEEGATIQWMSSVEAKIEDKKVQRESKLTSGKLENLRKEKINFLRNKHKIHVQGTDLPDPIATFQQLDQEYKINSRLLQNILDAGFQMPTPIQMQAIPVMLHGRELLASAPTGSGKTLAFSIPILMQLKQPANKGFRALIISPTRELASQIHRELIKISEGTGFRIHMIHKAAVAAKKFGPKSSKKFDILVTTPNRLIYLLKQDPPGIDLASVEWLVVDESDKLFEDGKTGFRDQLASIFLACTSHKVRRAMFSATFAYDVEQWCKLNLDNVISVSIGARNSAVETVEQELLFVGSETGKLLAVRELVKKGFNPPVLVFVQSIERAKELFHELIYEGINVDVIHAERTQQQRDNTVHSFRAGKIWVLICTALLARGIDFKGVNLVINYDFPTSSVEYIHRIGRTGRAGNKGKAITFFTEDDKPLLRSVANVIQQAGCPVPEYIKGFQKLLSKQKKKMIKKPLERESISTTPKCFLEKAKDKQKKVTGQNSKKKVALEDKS
Method in brief: (§1)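 Data come from three independent experiments in which Dounce-homogenised Jurkat crude lysate was treated at eight concentrations from 0.1 to 10 mM. Treatment ran 10 min at room temperature and then 3 min at 37 °C, after which 0.8% NP40 and benzonase were added for 60 min at 4 °C before ultracentrifugation. The supernatant underwent TMT labelling and LC-MS/MS, and vsn-normalised intensities were expressed as fold change against the detergent-processed vehicle in each replicate.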

NKIRAS1 = target: T2, NKIRAS1 (UniProt Q9NYS0)
T2 sequence (whole entry): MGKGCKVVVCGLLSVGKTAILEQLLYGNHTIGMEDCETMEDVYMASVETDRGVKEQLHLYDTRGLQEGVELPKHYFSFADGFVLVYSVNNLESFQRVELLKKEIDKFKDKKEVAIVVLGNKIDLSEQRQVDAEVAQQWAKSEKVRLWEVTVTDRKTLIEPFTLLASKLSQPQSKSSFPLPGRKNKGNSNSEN
Method in brief: as §1

POLG2 = target: T3, POLG2 (UniProt Q9UHN1)
T3 sequence (whole entry): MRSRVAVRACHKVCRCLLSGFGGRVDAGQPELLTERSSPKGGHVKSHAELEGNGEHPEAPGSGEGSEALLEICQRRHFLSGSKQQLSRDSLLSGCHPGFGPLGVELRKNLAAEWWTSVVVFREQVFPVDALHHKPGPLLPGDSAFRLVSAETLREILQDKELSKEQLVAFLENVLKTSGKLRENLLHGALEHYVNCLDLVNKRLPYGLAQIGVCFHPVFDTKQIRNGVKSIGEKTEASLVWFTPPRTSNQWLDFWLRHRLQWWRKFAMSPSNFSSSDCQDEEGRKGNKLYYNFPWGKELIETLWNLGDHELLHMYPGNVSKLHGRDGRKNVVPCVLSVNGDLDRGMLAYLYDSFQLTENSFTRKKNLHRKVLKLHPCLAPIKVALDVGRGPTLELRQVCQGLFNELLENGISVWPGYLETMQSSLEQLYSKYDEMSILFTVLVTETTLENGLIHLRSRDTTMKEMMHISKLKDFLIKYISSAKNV
Method in brief: as §1

PRKRIP1 = target: T4, PRKRIP1 (UniProt Q9H875)
T4 sequence (whole entry): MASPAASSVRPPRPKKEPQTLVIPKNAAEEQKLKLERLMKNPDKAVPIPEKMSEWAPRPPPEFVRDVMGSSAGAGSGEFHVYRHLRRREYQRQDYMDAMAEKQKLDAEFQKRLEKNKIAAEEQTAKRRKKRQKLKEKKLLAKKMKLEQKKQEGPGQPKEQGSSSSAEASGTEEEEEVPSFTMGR
Method in brief: as §1

SNX6 = target: T5, SNX6 (UniProt Q9UNH7)
T5 sequence (whole entry): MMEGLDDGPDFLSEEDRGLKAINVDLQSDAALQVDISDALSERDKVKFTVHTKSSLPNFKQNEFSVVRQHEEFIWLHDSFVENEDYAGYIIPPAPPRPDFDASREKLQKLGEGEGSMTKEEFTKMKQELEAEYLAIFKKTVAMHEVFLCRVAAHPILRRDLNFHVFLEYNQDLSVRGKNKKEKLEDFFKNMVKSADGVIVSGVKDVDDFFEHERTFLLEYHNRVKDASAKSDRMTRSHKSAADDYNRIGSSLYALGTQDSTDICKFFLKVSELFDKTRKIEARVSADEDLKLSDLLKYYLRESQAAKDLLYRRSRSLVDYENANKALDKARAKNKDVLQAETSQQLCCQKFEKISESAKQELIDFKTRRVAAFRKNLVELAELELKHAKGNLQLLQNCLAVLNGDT
Method in brief: as §1

TFIP11 = target: T6, TFIP11 (UniProt Q9UBB9)
T6 sequence (whole entry): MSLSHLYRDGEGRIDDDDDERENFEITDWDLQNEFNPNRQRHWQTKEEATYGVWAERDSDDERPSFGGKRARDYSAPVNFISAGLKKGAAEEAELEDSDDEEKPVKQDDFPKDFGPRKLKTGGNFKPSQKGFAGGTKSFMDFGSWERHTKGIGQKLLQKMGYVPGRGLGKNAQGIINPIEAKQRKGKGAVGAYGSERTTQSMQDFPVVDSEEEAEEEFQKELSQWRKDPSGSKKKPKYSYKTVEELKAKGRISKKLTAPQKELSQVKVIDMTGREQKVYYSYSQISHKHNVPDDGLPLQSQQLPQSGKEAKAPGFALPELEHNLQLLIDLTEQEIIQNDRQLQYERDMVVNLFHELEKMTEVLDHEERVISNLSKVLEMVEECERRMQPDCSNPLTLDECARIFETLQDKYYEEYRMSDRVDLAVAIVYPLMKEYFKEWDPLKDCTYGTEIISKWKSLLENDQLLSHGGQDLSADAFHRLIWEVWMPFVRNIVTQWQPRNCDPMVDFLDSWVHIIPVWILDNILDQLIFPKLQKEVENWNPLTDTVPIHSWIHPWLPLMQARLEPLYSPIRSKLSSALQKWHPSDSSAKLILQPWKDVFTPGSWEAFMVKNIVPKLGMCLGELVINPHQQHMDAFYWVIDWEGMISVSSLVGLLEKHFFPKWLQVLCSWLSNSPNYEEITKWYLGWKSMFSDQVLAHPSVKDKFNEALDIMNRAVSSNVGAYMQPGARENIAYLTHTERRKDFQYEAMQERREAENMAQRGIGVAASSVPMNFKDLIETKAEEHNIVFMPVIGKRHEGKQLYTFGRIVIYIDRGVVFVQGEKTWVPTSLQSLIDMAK
Method in brief: as §1

UniProt Q9BY77|Q9BY77-2 = target: T7, UniProt Q9BY77|Q9BY77-2
T7 sequence (whole entry): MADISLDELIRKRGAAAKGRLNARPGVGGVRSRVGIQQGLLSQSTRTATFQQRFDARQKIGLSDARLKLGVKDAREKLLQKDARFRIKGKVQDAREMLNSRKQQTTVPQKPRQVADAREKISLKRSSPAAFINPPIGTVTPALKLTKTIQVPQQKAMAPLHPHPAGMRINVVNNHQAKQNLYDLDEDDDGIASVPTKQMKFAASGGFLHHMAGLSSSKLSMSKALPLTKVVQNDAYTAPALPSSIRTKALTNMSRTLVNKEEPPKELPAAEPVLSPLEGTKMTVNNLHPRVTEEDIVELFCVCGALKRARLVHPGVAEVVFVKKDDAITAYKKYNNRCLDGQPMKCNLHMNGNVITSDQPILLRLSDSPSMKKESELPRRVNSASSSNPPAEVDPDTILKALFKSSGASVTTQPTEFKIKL
Method in brief: as §1

Nc1ncnc2c1ncn2[C@@H]1O[C@H](COP(=O)(O)OP(=O)(O)NP(=O)(O)O)[C@@H](O)[C@H]1O [adenylyl imidodiphosphate]
NP40-soluble protein abundance (DDX52; concentration: 1mM): 1.08 ± 0.094 | NP40-soluble protein abundance (DDX52; concentration: 2mM): 1.1 ± 0.047 | NP40-soluble protein abundance (DDX52; concentration: 4mM): 1.18 ± 0.07 | NP40-soluble protein abundance (DDX52; concentration: 6mM): 1.22 ± 0.038 | NP40-soluble protein abundance (DDX52; concentration: 8mM): 1.28 ± 0.055 | NP40-soluble protein abundance (DDX52; concentration: 10mM): 1.39 ± 0.046 | NP40-soluble protein abundance (NKIRAS1; concentration: 1mM): 1 ± 0.033 | NP40-soluble protein abundance (NKIRAS1; concentration: 2mM): 1.025 ± 0.0079 | NP40-soluble protein abundance (NKIRAS1; concentration: 4mM): 0.981 ± 0.024 | NP40-soluble protein abundance (NKIRAS1; concentration: 6mM): 0.988 ± 0.027 | NP40-soluble protein abundance (NKIRAS1; concentration: 8mM): 1 ± 0.018 | NP40-soluble protein abundance (NKIRAS1; concentration: 10mM): 0.9796 ± 0.0011 | NP40-soluble protein abundance (POLG2; concentration: 1mM): 0.994 ± 0.073 | NP40-soluble protein abundance (POLG2; concentration: 2mM): 1.03 ± 0.056 | NP40-soluble protein abundance (POLG2; concentration: 4mM): 0.996 ± 0.072 | NP40-soluble protein abundance (POLG2; concentration: 6mM): 1.06 ± 0.051 | NP40-soluble protein abundance (POLG2; concentration: 8mM): 1.07 ± 0.043 | NP40-soluble protein abundance (POLG2; concentration: 10mM): 1.05 ± 0.021 | NP40-soluble protein abundance (PRKRIP1; concentration: 1mM): 1.03 ± 0.053 | NP40-soluble protein abundance (PRKRIP1; concentration: 2mM): 1.14 ± 0.12 | NP40-soluble protein abundance (PRKRIP1; concentration: 4mM): 1.1 ± 0.11 | NP40-soluble protein abundance (PRKRIP1; concentration: 6mM): 1.14 ± 0.073 | NP40-soluble protein abundance (PRKRIP1; concentration: 8mM): 1.16 ± 0.1 | NP40-soluble protein abundance (PRKRIP1; concentration: 10mM): 1.15 ± 0.15 | NP40-soluble protein abundance (SNX6; concentration: 1mM): 0.992 ± 0.031 | NP40-soluble protein abundance (SNX6; concentration: 2mM): 1.03 ± 0.12 | NP40-soluble protein abundance (SNX6; concentration: 4mM): 0.991 ± 0.069 | NP40-soluble protein abundance (SNX6; concentration: 6mM): 1.03 ± 0.076 | NP40-soluble protein abundance (SNX6; concentration: 8mM): 1 ± 0.077 | NP40-soluble protein abundance (SNX6; concentration: 10mM): 1.03 ± 0.079 | NP40-soluble protein abundance (TFIP11; concentration: 1mM): 1.01 ± 0.028 | NP40-soluble protein abundance (TFIP11; concentration: 2mM): 1.01 ± 0.033 | NP40-soluble protein abundance (TFIP11; concentration: 4mM): 1.07 ± 0.042 | NP40-soluble protein abundance (TFIP11; concentration: 6mM): 1.08 ± 0.05 | NP40-soluble protein abundance (TFIP11; concentration: 8mM): 1.09 ± 0.015 | NP40-soluble protein abundance (TFIP11; concentration: 10mM): 1.13 ± 0.039 | NP40-soluble protein abundance (UniProt Q9BY77|Q9BY77-2; concentration: 1mM): 1 ± 0.038 | NP40-soluble protein abundance (UniProt Q9BY77|Q9BY77-2; concentration: 2mM): 1.06 ± 0.064 | NP40-soluble protein abundance (UniProt Q9BY77|Q9BY77-2; concentration: 4mM): 1.04 ± 0.042
